Data: ChEMBL document CHEMBL3988442, “University of Dundee, Small-Polar-MMV Screening Library” (2021)
About 13,000 (27%) of roughly 48,000 compounds showed an effect of 50% or more. This is one part of the list.

tested on: Wolbachia pipientis; assay: Anti-Wolbachia Cell-Based Screen; format: functional; design: scale not given: in the data most compounds retested in dose-response had high values; settings: 5 µM

Row | Compound | Percent Effect [%]
1 | COc1ccc(CN2CCc3c(nc(-c4ccccn4)[nH]c3=O)C2)cc1 | 130.9
2 | Cc1nc(C)c(C(=O)N2Cc3ccccc3OCC2CN(C)C)o1.Cl.Cl (stereo not given) | 85.27
3 | CN(C)C(=O)NC[C@@H]1OC[C@H]2CN(Cc3cccc(F)c3)CC[C@H]21.O=C(O)C(F)(F)F | -1.144
4 | CO[C@@H]1CCN(S(=O)(=O)c2cn(C)cn2)[C@H]1Cc1ccncc1.O=C(O)C(F)(F)F | 7.215
5 | Cc1ccccc1CNC(=O)c1ccccc1-n1cnc(CN)c1 | 128.9
6 | CC1=N[C@@]2(CC[C@@H]3CN(Cc4ccccc4F)C[C@@H]32)C(=O)N1CC1CC1.O=C(O)C(F)(F)F | -0.009519
7 | O=C(C1CCC1)N1CCc2[nH]cnc2C12CCN(C1CCOCC1)CC2 | 2.513
8 | COCCOc1ccnc(-c2noc([C@@H]3CCCN3C)n2)c1 | -6.49
9 | CN(Cc1ccsc1)C(=O)CS(=O)(=O)Cc1ccc(Cl)c(Cl)c1 | -4.981
10 | COC[C@@]12CCO[C@@H]1CCN(C(=O)C1CCOCC1)C2 | 4.117
11 | COc1cnc(N2CCN(C)CC2)nc1-c1ccnn1C | -15.65
12 | CC(C(=O)NCCCn1ccnc1)n1cc(Br)cn1 (stereo not given) | 2.347
13 | CC(=O)N1CCC(n2nccc2-c2cnc(NCCO)nc2)CC1 | 90.32
14 | COC(=O)NCC(=O)NCC(C)(C)c1cccc(C(F)(F)F)c1 | -0.4386
15 | CC(C)N1CCN(C)CC1c1nnc2ccc(C(=O)N3CCCC3)cn12 (stereo not given) | -1.369
16 | O[C@H]1CCN(CCCOc2ccccc2F)C[C@@]12CCCO2 | 90.29
17 | N#Cc1cccnc1NCc1cccnc1N1CCCCC1 | 16.56
18 | O=C(NCCCOCC1CCCO1)c1cccnc1N1CCCC1 (stereo not given) | -6.483
19 | COCC(=O)NCc1cccc(Br)c1 | -15.74
20 | Cc1nccn1CC1CCCN(Cc2ccc(-c3cccnc3)cc2)C1 (stereo not given) | 30.54
21 | CC(=O)N(Cc1noc(C)n1)C1CCN(Cc2ccon2)C1 (stereo not given) | 2.71
22 | CS(=O)(=O)N1CCN(CC(O)COc2ccc(F)cc2)CC1 (stereo not given) | -6.942
23 | CC(C1CC1)N(CC(=O)NCC(F)(F)F)C1CC1 (stereo not given) | -3.588
24 | Cc1cccc(NC(=O)CN(C)C(=O)c2scnc2C)n1 | 117.3
25 | O=C(CN1CCOC(Cn2cccn2)C1)NC1CCN(C2CC2)CC1 (stereo not given) | -5.348
26 | Cc1nnc([C@@H]2CC[C@@H]3[C@@H](CCN3S(C)(=O)=O)O2)o1 | 4.456
27 | CC(=O)N1CCO[C@@H]2CN(S(=O)(=O)c3cccs3)CC[C@@H]2C1 | 114.4

Row | Compound | Percent Effect [%]
28 | CC(C(=O)NCC(C)(C)c1ccc(Br)cc1)n1cncn1 (stereo not given) | 77.11
29 | COCCN1CCC(CNC(=O)Nc2ccc(-c3ccccc3)cc2)C1 (stereo not given) | -0.2028
30 | c1ccc(-c2n[nH]c(CCNc3nnc(C4CCC4)o3)n2)cc1 | -23.29
31 | O=C1NC2(Nc3ncccc31)C(=O)Nc1c2ccc(Cl)c1F (stereo not given) | -11.72
32 | Cc1cccc(Cn2ccc(NS(C)(=O)=O)n2)c1 | -2.498
33 | O=C(Nc1ccc(F)cc1)C1CNCCN1C(=O)CC1CCCCC1 (stereo not given) | -14.62
34 | O=S(=O)(c1cccnc1)N1CCN(CC(O)c2cccs2)CC1 (stereo not given) | -0.3613
35 | CC(C)S(=O)(=O)C(C)C(=O)Nc1ccc2oc(C3CC3)nc2c1 (stereo not given) | -8.387
36 | CCN(C)c1ccc(C(=O)N(CCOC)Cc2ccccn2)cc1 | -4.982
37 | COc1ccccc1CC(=O)N1CCCC(n2nc(C)cc2C)C1 (stereo not given) | 7.114
38 | COc1ccc(CN2CCN(c3nccnc3OC)CC2=O)cc1 | -6.7
39 | O=C1CC2(CCN(C(=O)c3ccccn3)C2)Nc2ccccc2N1 (stereo not given) | 110.2
40 | CC(C)(C)C(=O)N1CCCC1c1nc(O)cc(-c2ccccn2)n1 (stereo not given) | -2.189
41 | CN(C)S(=O)(=O)N1CCC2(CC1)CC(Oc1ccccn1)CO2.O=C(O)C(F)(F)F (stereo not given) | -11.89
42 | Cn1nc2c(cc1=O)CN(c1nc3ccccc3s1)CC2 | 9.519
43 | COCCNS(=O)(=O)c1ccc(CNc2ncccc2C#N)cc1 | 18.7
44 | COc1ncccc1NC(=O)NC1CCOc2ccccc21 (stereo not given) | 7.033
45 | CCC(C)(N)c1nc(=O)c(C)c(C)[nH]1 (stereo not given) | -33.14
46 | CC1C(=O)NCCN1CCOc1ccc(C#N)cc1 (stereo not given) | 92.79
47 | Nc1cc(CCC2CN(Cc3ccc4c(c3)OCCO4)CCO2)ccn1 (stereo not given) | 90.24
48 | Cc1ccccc1C1(CNc2nnc(C)c(C)c2C#N)CCOCC1 | 10.33
49 | CNC(=O)c1coc(-c2csc(C)n2)c1 | 7.776
50 | O=C(NCc1cc(O)ncn1)C1CCOc2ccccc2C1 (stereo not given) | 8.885
51 | Cc1cnn(CC2CCCCN2C(=O)c2sccc2C#N)c1 (stereo not given) | -11.17
52 | NC(=O)c1cc2c(nc1CCOc1ccc(F)cc1)CCC2 | 109.9
53 | O=C(O)C(F)(F)F.c1cncc(COC2COC3(CCN(c4cnccn4)CC3)C2)c1 (stereo not given) | 8.045
54 | COC(=O)CSc1nnc(CCNC(=O)OC(C)(C)C)o1 | 120.8

Row | Compound | Percent Effect [%]
55 | CCc1ncnc2c1CCN(C(=O)Cc1ccccn1)CC2 | -1.286
56 | Cn1cc(CN2CC[C@@H]3O[C@H](C(=O)N4CCOCC4)C[C@@H]32)cn1 | 5.245
57 | COc1ccc(NC(=O)Cn2ccc3c(=O)n(C)ccc32)cc1OC | 174.8
58 | CSc1ncccc1C(=O)NCc1ccc(CS(=O)(=O)NC(C)C)cc1 | 2.17
59 | Cc1ccc(C(=O)N2CCO[C@H]3[C@H](OCCN(C)C)CC[C@@H]32)cn1 | 110.3
60 | O=C(Cn1nc(-c2ccc(F)cc2)oc1=O)NCc1ccc(F)cc1 | -3.011
61 | Cc1noc(COCC(=O)N2CCCC(c3nccs3)C2)n1 (stereo not given) | -1.591
62 | CC(=O)N1CC2(CCCN2Cc2ccc(Cl)cc2)Cc2ccccc21 (stereo not given) | 134.6
63 | O=C(NCc1cn2cccnc2n1)C1CC(=O)N(Cc2cccnc2)C1 (stereo not given) | -8.48
64 | CCN(CC)C(=O)[C@@H]1C[C@@H](NC(=O)c2ccoc2)CN1C | 5.596
65 | Cn1nc(COc2cncnc2)c2c1CCN(Cc1ccco1)C2.O=C(O)C(F)(F)F | 2.599
66 | CCSCc1ccnc(NC(=O)C2CCOC2)c1 (stereo not given) | 20.8
67 | O=C(NCCOc1ncc(Cl)cc1Cl)c1ccoc1 | 25.9
68 | CC(C)c1ncncc1C(=O)N1CCN(Cc2ccsc2)CC1 | 100.4
69 | CCc1ncnc2c1CCN(Cc1nccs1)CC2.O=C(O)C(F)(F)F | 16.77
70 | COc1ccccc1OC1CCN(c2nc(N)nc3[nH]cnc23)CC1 | -23.58
71 | COC(=O)c1sc(NCc2ccc(N3CCC(O)CC3)c(F)c2)nc1Cl | -2.093
72 | Cc1cc(C(=O)N2C[C@@H]3COC[C@]3(COCc3cccnc3)C2)no1 | -1.047
73 | COCC(C)N(C)C(=O)NC1CCN(S(C)(=O)=O)CC1 (stereo not given) | 2.159
74 | Cn1cnc(S(=O)(=O)NCCCN2CCCCCC2=O)c1Cl | 103.8
75 | CCC(CC)CN1CCCn2nc(CNC(=O)COC)cc2C1 | 4.127
76 | CN(C)C(=O)C1(Oc2ccc(Cl)cc2)CCNCC1 | -10.8
77 | Cc1cccc(Nc2c(C#N)c(=O)n(C)c(=O)n2C)c1 | -3.383
78 | O=C(Cc1cnn(-c2ccccc2)n1)NC1CCOCC1 | 19.75
79 | Cn1cccc1C(=O)N1CCC2(CC1)CC(N1CCOCC1)C2.O=C(O)C(F)(F)F | 103.3
80 | N[C@@H](Cc1ccccc1)c1nnc(S(=O)(=O)Cc2ccccc2)o1 | 107.1
81 | CCOCC1CN(C(=O)c2ccco2)Cc2nn(C)cc21 (stereo not given) | 6.633

Row | Compound | Percent Effect [%]
82 | CCCN(C(=O)COCC)c1cccc(C)c1 | -29.78
83 | COC(=O)c1ccc(OC)c(CN2CCN(CC(C)C)C(=O)C2C)c1 (stereo not given) | 1.65
84 | O=S(=O)(NC1CCN(CC(F)(F)F)C1)c1cc(F)cc(F)c1 (stereo not given) | -11.02
85 | CCNC(=O)c1cnc(Sc2nccn2C)c(Cl)c1 | -8.333
86 | O=C(NC1CCCN(CCc2ccccc2)C1)c1ccccn1 (stereo not given) | 90.98
87 | CCN1CCN(c2ccc(C(=O)NC(C)c3ccncc3)cc2)CC1 (stereo not given) | -3.258
88 | CC(NCc1cc2cc(F)ccc2o1)c1nnc2n1CCCC2 (stereo not given) | -7.412
89 | CCc1cnc(CN2CCC(O)(c3cc(OC)cc(OC)c3)CC2)o1 | -1.491
90 | CN1CC(c2ccccc2)CC12CCN(C(=O)c1cncc(Cl)c1)CC2 (stereo not given) | 1.146
91 | COc1ccc(-c2nc(CNCCn3cccn3)cs2)cc1 | 30.25
92 | O=S(=O)(NCC1(O)CCOCC1)c1ccccc1Br | 8.924
93 | O=C(Cc1csc(-c2ccccc2F)n1)NCc1ccc(C(=O)O)cc1 | 91.75
94 | CC1(C)[C@H](Cc2cc(CN3CCCCC3)on2)C[C@@H]1NS(C)(=O)=O | -2.638
95 | Cc1[nH]ncc1C(=O)NCC1CCC2(CC1)OCCO2 | -7.861
96 | Cc1nc(N(C)C)nc2c1COCC21CCN(C(=O)NCC(C)C)C1 (stereo not given) | 114.7
97 | Cc1ncc(CN2CCCC(c3cc(C(N)=O)[nH]n3)C2)s1 (stereo not given) | 121.8
98 | Cc1nc(CN2C[C@@H]3CN(c4ncccn4)C[C@@H]3C2=O)cs1.O=C(O)C(F)(F)F | 2.706
99 | CCNC(=O)[C@@H]1C[C@@H](NC(=O)c2ccc(C)cc2O)CN1CCCSC | 82.24
100 | NC1CCc2c(ccc(=O)n2CC2CC2)C1 (stereo not given) | -25.6
101 | COCCc1noc(CN2CC(n3nc(C)cc3C)C2)n1 | 87.49
102 | CCc1ncc2c(n1)CN(C(=O)CNC(=O)c1ccccc1)C2 | 27.82
103 | CC(C)N(C)Cc1n[nH]c2c1CCN(C(=O)c1cc[nH]n1)C2 | 93.85
104 | Cc1cc(C)n(Cc2cc(C(=O)N[C@H]3CCCCNC3=O)n[nH]2)n1 | 1.384
105 | COCCc1noc(-c2cn(Cc3ccc(OC)cc3)nn2)n1 | 3.926
